The panel holds about 83,000 compounds, 20% with a hit somewhere; the sample as a whole holds those more often.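 For each line, cells grew in 96-well plates with the test compound present at a single concentration for 48 hours.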 Values without a mark were called inactive. Calls of active or inactive are those of the source. The calls were made as follows: active = growth percent below 10; inactive = the rest.
test system: HL-60(TB) leukemia; test: NCI-60 one-dose screen, 48 h (100 = growth as untreated, 0 = no growth, -100 = all killed); settings: 10 µM unless noted

Row | SMILES | growth
1 | COc1ccc(/C=C(/C(=O)c2ccc(Cl)cc2)C(=O)C(F)(F)F)cc1 | 106%
2 | Nc1cc(C(=O)O)cc(C(=O)O)c1 | 90.2%
3 | O=C(O)CCC(=O)c1ccc(C2CCCCCC2)cc1 | 107%
4 | Cc1cc(N2CCCCC2)nc(NCc2cc(Nc3ccnc4cc(Cl)ccc34)ccc2F)n1 | -65.7% (active)
5 | COc1ccc(/C(C)=C(\c2ccc(Cl)cc2)c2ccc(OCCCN(C)C)cc2)cc1 | 67.1%
6 | COc1ccccc1/C=N\N/C(N)=N\N=C\c1ccccc1OC | -25.9% (active)
7 | COc1ccc(-c2nc3c(c(C)nn3-c3ccc(F)cc3)c(=O)[nH]2)cc1 | 70%
8 | CCCCc1c(CCC)c(=N)c2ccccc2n1C | 77%
9 | CN(C)[C@@H]1C(=O)C(C(N)=O)=C(O)[C@@]2(O)C(=O)C3=C(O)c4c(O)cc(CN5CCc6ccccc6C5)c(Cl)c4C[C@H]3C[C@@H]12 | -64.8% (active)
10 | O=C(COc1ccc(/C=C2\CSc3ccccc3C2=O)cc1)c1ccc(Cl)cc1 | 80%
11 | CCCn1c(=S)sc2c(NNC(C)=O)nc(C)nc21 | 58.1%
12 | COc1ccc2c(c1)/C(=C\c1sc(=S)[nH]c1O)C(C(=O)O)=N2 | 101%
13 | CN(C)[C@@H]1C(=O)C(C(=O)NCc2nc3[nH]cnc(=S)c3[nH]2)=C(O)[C@@]2(O)C(=O)C3=C(O)c4c(O)cccc4[C@@](C)(O)[C@H]3C[C@@H]12 | 4.14% (active)
14 | CCOC(=N)c1ccc(C(=N)OCC)cc1 | 101%
15 | COc1ccc(C2NC3=C(CCCC3)C(C#N)(C#N)C2(C#N)C#N)cc1 (stereo not given) | 41.3%
16 | CCCCC#Cc1c(I)n(C2OC(CO[Si](C)(C)C(C)(C)C)C3OC(C)(C)OC32)c(=O)[nH]c1=O (stereo not given) | -29.4% (active)
17 | O=C(Nc1cccc2ccccc12)c1cc2c(cc1Br)OCO2 | 75.9%
18 | C[C@H]1[C@H](C)CC[C@]2(C(=O)N3CCN(C)CC3)CC[C@]3(C)C(=CC[C@@H]4[C@@]5(C)C/C(=C/c6cccnc6)C(=O)C(C)(C)[C@@H]5CC[C@]43C)[C@H]12 | -54.4% (active)
19 | CC1(C)CC(=O)C2=C(C1)N(c1ccc(OC(F)(F)F)cc1)C(N)=C(C#N)C2c1ccc(Br)cc1F (stereo not given) | 78.5%
20 | CCc1cc(C)cc(O)c1 | 105%

Row | SMILES | growth
21 | O=C(COc1ccc(/C=C2\Oc3ccccc3C2=O)cc1)Nc1nc2ccccc2s1 | -68.9% (active)
22 | CCN(CC)c1ccc(C2=NN(C(C)=O)C(c3cc(OC)c(OC)c(OC)c3)C2)cc1 (stereo not given) | -42% (active)
23 | C=CCC(OC(C)=O)c1ccc(OC)c(OC)c1 (stereo not given) | 116%
24 | CC(=O)Oc1ccccc1C(=O)/C=C/c1cccc([N+](=O)[O-])c1 | 17.3%
25 | CCN1C(=O)N(CC)C2Nn3c(s/c(=C\c4ccccc4Br)c3=O)=NC21 (stereo not given) | -34.7% (active)
26 | COc1cc(/C(C#N)=C/c2nc3c(N4CCOCC4)nc(Cl)nc3n2C)cc(OC)c1OC | -29% (active)
27 | O=C(Cn1cccc(Nc2ccccc2)c1=O)Nc1ccccc1 | 118%
28 | Nc1nc(Nc2ccc(OCc3cccc(F)c3)cc2)c2c(n1)[nH]c1ccc(O)cc12 | -64.8% (active)
29 | CCC(=O)C(CC)c1cccc(OC)c1 (stereo not given) | 97.5%
30 | CCC1CN2C(=N1)c1ccccc1-c1cc(Cl)ccc12 (stereo not given) | 2.51% (active)
31 | CC(=O)n1cc([C@H]2CC[C@H](c3cn(C(C)=O)c4ccccc34)c3c2[nH]c2ccccc32)c2ccccc21 | 111%
32 | COc1ccccc1N1CCN(CCCOc2ccc(C(=O)/C=C3/C(=O)Nc4ccccc43)cc2)CC1 | 52.8%
33 | CN(C)C(=S)N(C)C | 86.6%
34 | CN(C)C(=S)SCN1C(=O)c2ccc([N+](=O)[O-])cc2S1(=O)=O | 75.3%
35 | COc1ccc(Cc2nc(C#N)c(N3CCN(c4ccc(F)cc4)CC3)o2)cc1 | 79.2%
36 | CC(/C=C/C=C(\C)[C@H](O)[C@H](C)C(=O)O[C@H]1C[C@H](C)C=C2C=C[C@@]3(C)O[C@@H](O)CC(=O)[C@]3(C)[C@H]21)=C\C=C\C(=O)O | 34%
37 | O=C1N(C[P+](c2ccccc2)(c2ccccc2)c2ccccc2)CCCN1C[P+](c1ccccc1)(c1ccccc1)c1ccccc1 | 62.9%
38 | N=C(N)c1ccc(-c2ccc(-c3cncc4ccccc34)s2)s1 | 13.6%
39 | Cn1c(=O)c2c(nc(N/N=C/c3ccccc3Cl)n2C)n(C)c1=O | 91.6%
40 | O=S(=O)(NCCNc1nccc(-c2c(-c3ccc(F)cc3)nc3sccn23)n1)c1ccc2ccccc2c1 | 88.1%

Reference: PubChem BioAssay (NCI)
